Among the test systems are NCI-H23 lung; NCI-H226 lung; NCI-H322M lung; HOP-62 NSCLC; NCI-H460 lung; HOP-92 NSCLC; NCI-H522 lung; A549/ATCC NSCLC; 786-0 renal; COLO 205 colon; DU-145 prostate; K-562 leukemia; MALME-3M melanoma; MDA-MB-231 breast; RXF 393 renal; SF-268 CNS; SF-295 CNS; SF-539 CNS; UACC-257 melanoma; M14 melanoma.
Common to all, as to assay: NCI-60 one-dose screen, 48 h (100 = growth as untreated, 0 = no growth, -100 = all killed)
Common to all, as to details: 10 µM unless noted

This is part of a sample that, as a whole, favours compounds with a hit. Of some 83,000 tested, about 20% had one in any assay.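 Activity criterion: percent growth below 10, measured after cells in 96-well plates were exposed to a single compound concentration for 48 hours.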 Active and inactive are the calls of the source.

As for `C/C(=N\N=C1/C(=O)Nc2ccc(Cl)cc21)c1ccc2c(c1)Nc1ccccc1S2`, the growth in the experiment with NCI-H23 lung was -28.2% (active); in the experiment on NCI-H226 lung, 31.3% (inactive); in the experiment with NCI-H322M lung, 28.3% (inactive); in the experiment on HOP-62 NSCLC, 19.3% (inactive); in the experiment with NCI-H460 lung it was -21.9% (active); in the experiment on HOP-92 NSCLC, -10.5% (active). The growth was -34% (active) in the experiment with NCI-H522 lung; -6.39% (active) in the experiment with A549/ATCC NSCLC; -70% (active) with 786-0 renal; -41.7% (active) in the experiment on COLO 205 colon; -56.3% (active) with DU-145 prostate; 10% (inactive) in the experiment on K-562 leukemia. Also, the growth with MALME-3M melanoma was -19.6% (active); in the experiment with MDA-MB-231 breast it was -2.47% (active); in the experiment on RXF 393 renal it was -11.5% (active); in the experiment with SF-268 CNS it was 35.7% (inactive); in the experiment on SF-295 CNS it was -27.4% (active); in the experiment on SF-539 CNS it was 3.26% (active). The growth is 10.1% (inactive) in the experiment with UACC-257 melanoma and -20.8% (active) in the experiment with M14 melanoma.
As for `S=C(NCCc1ccccc1)Nc1ccc(OCc2nc3ccccc3[nH]2)cc1`, the growth with NCI-H23 lung is 104% (inactive); in the experiment with NCI-H226 lung, 108% (inactive); with NCI-H322M lung it was 100% (inactive); in the experiment with HOP-62 NSCLC, 103% (inactive); in the experiment with NCI-H460 lung it was 108% (inactive); in the experiment on HOP-92 NSCLC, 100% (inactive). Moreover, the growth in the experiment on NCI-H522 lung was 101% (inactive); in the experiment with A549/ATCC NSCLC, 101% (inactive); in the experiment with 786-0 renal it was 105% (inactive); in the experiment on COLO 205 colon, 109% (inactive); with DU-145 prostate it was 110% (inactive); in the experiment with K-562 leukemia, 101% (inactive). Further, the growth was 102% (inactive) in the experiment with MALME-3M melanoma; 109% (inactive) with MDA-MB-231 breast; 122% (inactive) in the experiment with RXF 393 renal; 100% (inactive) in the experiment with SF-268 CNS; 104% (inactive) in the experiment with SF-295 CNS; 102% (inactive) with SF-539 CNS. Besides, the growth is 99.1% (inactive) in the experiment on UACC-257 melanoma and 95.9% (inactive) with M14 melanoma.
Regarding `COc1cc(/C=C/C(=O)c2ccc(C)cc2)ccc1Oc1nc(Nc2ccc(F)cc2)nc(N(C)C)n1`, the growth in the experiment on NCI-H23 lung is 39% (inactive); in the experiment with NCI-H226 lung, 61.9% (inactive); with NCI-H322M lung it was 74.1% (inactive); with HOP-62 NSCLC, 86.4% (inactive); in the experiment on NCI-H460 lung it was 34.4% (inactive); in the experiment on HOP-92 NSCLC, 52.7% (inactive). For the same compound, the growth in the experiment on NCI-H522 lung is 44.8% (inactive); in the experiment on A549/ATCC NSCLC, 60% (inactive); in the experiment with 786-0 renal, 37.5% (inactive); with COLO 205 colon, 86.8% (inactive); with DU-145 prostate it was 50.1% (inactive); with K-562 leukemia, 26.8% (inactive). In addition, the growth is 69% (inactive) in the experiment with MALME-3M melanoma; 31.2% (inactive) with MDA-MB-231 breast; 47.8% (inactive) in the experiment with RXF 393 renal; 47.1% (inactive) with SF-268 CNS; 30% (inactive) in the experiment with SF-295 CNS; -31.9% (active) in the experiment with SF-539 CNS. The growth is 41.3% (inactive) with UACC-257 melanoma and 56.9% (inactive) with M14 melanoma.
As to `COc1cc2c(c(OC)c1OC)C(=O)CC(c1cccc(NC(=O)c3cc([N+](=O)[O-])ccc3Cl)c1)O2` (stereo not given), the growth in the experiment on NCI-H23 lung is 20.1% (inactive); with NCI-H226 lung it was 25.3% (inactive); in the experiment with NCI-H322M lung it was 55.7% (inactive); with HOP-62 NSCLC, 43% (inactive); in the experiment with NCI-H460 lung, 30.8% (inactive); with HOP-92 NSCLC it was 36.3% (inactive). In addition, the growth with NCI-H522 lung was -27.1% (active); in the experiment on A549/ATCC NSCLC, 35.6% (inactive); in the experiment with 786-0 renal, 25.1% (inactive); in the experiment with COLO 205 colon it was 37.1% (inactive); with DU-145 prostate, 5.58% (active); in the experiment on K-562 leukemia, 19.5% (inactive). Moreover, the growth with MALME-3M melanoma is 51.9% (inactive); in the experiment on MDA-MB-231 breast, 6.08% (active); in the experiment on RXF 393 renal it was -6.08% (active); with SF-268 CNS, 42.2% (inactive); with SF-295 CNS, 49.8% (inactive); with SF-539 CNS, 22.2% (inactive). The growth in the experiment on UACC-257 melanoma was 39.9% (inactive); in the experiment on M14 melanoma it was 0.0604% (active).
Take `COc1ccc(-c2nc(SCC(C)C)nc(NCCc3c[nH]c4ccccc34)c2C#N)cc1`: the growth is 73.9% (inactive) with NCI-H23 lung; 45.1% (inactive) with NCI-H226 lung; 87.7% (inactive) in the experiment with NCI-H322M lung; 55.2% (inactive) with HOP-62 NSCLC; 36.6% (inactive) in the experiment on NCI-H460 lung; 50.3% (inactive) in the experiment on HOP-92 NSCLC. Further, the growth in the experiment on NCI-H522 lung is 62.5% (inactive); in the experiment with A549/ATCC NSCLC, 76.6% (inactive); in the experiment on 786-0 renal it was 56.6% (inactive); in the experiment on COLO 205 colon, 76.1% (inactive); in the experiment with DU-145 prostate, 77.2% (inactive); with K-562 leukemia, 33.1% (inactive). Also, the growth is 87.3% (inactive) in the experiment with MALME-3M melanoma; 36.5% (inactive) in the experiment on MDA-MB-231 breast; -8.09% (active) in the experiment with RXF 393 renal; 58.1% (inactive) with SF-268 CNS; 45% (inactive) with SF-295 CNS; 48% (inactive) with SF-539 CNS. For the same compound, the growth in the experiment on UACC-257 melanoma was 98.1% (inactive); with M14 melanoma, 81.2% (inactive).
Turning to `CCCCSc1nc(NCCc2c[nH]c3ccccc23)c(C#N)c(-c2ccccc2)n1`, the growth in the experiment on NCI-H23 lung is 15.8% (inactive); with NCI-H226 lung, 44.6% (inactive); with NCI-H322M lung, 83.8% (inactive); in the experiment on HOP-62 NSCLC, 39.7% (inactive); in the experiment with NCI-H460 lung, 14.5% (inactive); in the experiment on HOP-92 NSCLC, -1.67% (active). Moreover, the growth with NCI-H522 lung was 47.4% (inactive); in the experiment on A549/ATCC NSCLC, 39.1% (inactive); with 786-0 renal it was 10.6% (inactive); in the experiment on COLO 205 colon, 24.8% (inactive); in the experiment with DU-145 prostate, 54% (inactive); with K-562 leukemia, 8.19% (active). The growth in the experiment on MALME-3M melanoma was 86.9% (inactive); in the experiment with MDA-MB-231 breast, 18.3% (inactive); with RXF 393 renal it was -8.31% (active); with SF-268 CNS, 39.9% (inactive); with SF-295 CNS, 48.4% (inactive); in the experiment on SF-539 CNS, 46.6% (inactive). Moreover, the growth is 81.4% (inactive) in the experiment on UACC-257 melanoma and 60.1% (inactive) in the experiment on M14 melanoma.
As for `CCC(C)(C)c1ccc(OCCCCCCN2CCN(c3ccncc3)CC2)cc1`, the growth in the experiment with NCI-H23 lung was 1.24% (active); in the experiment on NCI-H226 lung, 35.6% (inactive); in the experiment on NCI-H322M lung, 47.6% (inactive); in the experiment on HOP-62 NSCLC, 35.1% (inactive); in the experiment with NCI-H460 lung it was -29.7% (active); in the experiment with HOP-92 NSCLC it was -27.8% (active). For the same compound, the growth was 8.93% (active) with NCI-H522 lung; 32.8% (inactive) in the experiment with A549/ATCC NSCLC; -79% (active) with 786-0 renal; -84.4% (active) in the experiment with COLO 205 colon; 35.5% (inactive) in the experiment with DU-145 prostate; -24.8% (active) in the experiment with K-562 leukemia. Besides, the growth with MALME-3M melanoma is -94.7% (active); in the experiment with MDA-MB-231 breast, -77.6% (active); in the experiment on RXF 393 renal, -62.5% (active); in the experiment on SF-268 CNS, 50.5% (inactive); with SF-295 CNS, -78% (active); with SF-539 CNS, -72.4% (active). For the same compound, the growth in the experiment on UACC-257 melanoma is 18.4% (inactive); in the experiment with M14 melanoma, -68.7% (active).

These data come from PubChem BioAssay (NCI).
